FUS yeast rescue: FUS proteinopathy suppression in yeast. S. cerevisiae FUS-expressing, growth rescue, OD600, 24 h. Potency, µM (series often up to 76.6 µM), hits mostly activators. hit rate 0.24% among 390,000. AID 1347120; also: nearly all actives have a fitted effect of over 55% in size
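Toxicity suppression screen in FUS-yeast. Cells induced with 2% galactose, starting OD 0.005, treated 24hr at 30C with compounds at multiple final concentrations; growth by OD600.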
Abeta rescue: restores growth of yeast expressing A-beta42 peptide; yeast expressing A-beta42, growth rescue, OD600, 48 h; response scale: 0% DMSO, 100% iron-clioquinol control; Potency, µM (series often up to 46.1 µM), hits mostly activators; hit rate 0.063% among 410,000; AID 1347071; also: nearly all actives have a fitted effect of over 55% in size
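Yeast A-beta toxicity model in growth medium with pinned compounds, 48 h at 30 C; growth read as absorbance at 600 nm. Normalized to FeCl3/clioquinol equimolar mix (positive) and DMSO (negative).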
TDP43 rescue: TDP-43 toxicity inhibition in yeast | TDP-43 expressing yeast growth rescue, BacTiter-Glo, 24 h | Potency, µM (top dose mostly 46.1 µM), most hits filed as activators | hit rate 1.8% among 410,000; also: nearly all actives have a fitted effect of over 50% in size
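Cell-based yeast growth screen: TDP-43 expression induced in galactose, inoculum OD600=0.02 after raffinose pregrowth to mid-log. Read-out BacTiter-Glo luminescence at 24 hr, 30 deg C; inhibition of toxicity seen as signal increase.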
aSyn rescue: rescues yeast growth from alpha-synuclein toxicity. Yeast expressing alpha-synuclein, growth rescue, BacTiter-Glo, 24 h. AID 652106. Potency, µM (top dose mostly 46.1 µM), hits mostly activators. hit rate 0.14% among 370,000; also: nearly all actives have a fitted effect of over 65% in size
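Readout is rescue of growth in alpha-synuclein-expressing yeast, so inhibitors of toxicity appear as activators. Growth after 24 hr at 30 deg C in galactose medium is quantified by luminescence.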
A number is an active result; i = inactive; ? = inconclusive; nt = not tested or not shown. A selection: hits, their analogues and other compounds. The true share with any hit is near 2.1%. Calls follow the shape of the dose curve; as a rule, active = well fitted curve in the direction sought with a large enough effect; inconclusive = small, poorly fitted or top-dose-only effect, or another doubt; inactive = no such curve, though single readings can be large; an effect the other way counts as inactive or inconclusive.

SMILES	FUS yeast rescue	Abeta rescue	TDP43 rescue	aSyn rescue
C=CC[C@@H](CC(=O)N[C@@H](CO)Cc1ccccc1)C(=O)N[C@H](COC(=O)[C@@H](CC=C)Cc1ccc(F)cc1)Cc1ccccc1	i	i	i	i
Cc1ccccc1CSc1nnc(-c2cccs2)n1Cc1ccco1	i	i	i	i
CNc1c(N)c(=O)oc2ccccc12	i	i	i	i
Cc1c2cnn(CC(=O)N3CCN(c4ccc(F)cc4)CC3)c(=O)c2c(C)n1Cc1ccc(F)cc1	i	i	i	nt
Cc1ccc2[nH]c(-c3cccc(N)c3)cc2c1	?	i	22µM	i
CCc1nc(NCc2ccc3c(c2)OCO3)c2oc3ccccc3c2n1	i	i	11.2µM	i
O=C(c1c(F)cccc1F)N1CCN(c2cccc(C(F)(F)F)c2)CC1	i	i	16µM	i
COc1cccc(N2C(=O)C(CC(=O)Nc3ccc(F)cc3)N(CCC3=CCCCC3)C2=O)c1 (configuration not stated)	?	i	i	nt
C[C@H]1COc2c3ccc(I)cc3nn21	i	nt	nt	nt
COC(=O)NC(=S)Nc1ccc(Oc2ccc(Cl)cc2)c(Cl)c1	i	i	i	i
CCc1ccc(NC(=O)Cn2ccn(-c3ccc(OC)cc3)c(=O)c2=O)cc1	i	i	i	nt
CCc1ccc(NC(=S)N(Cc2ccccc2)Cc2ccccn2)cc1	i	13µM	?	i
COc1ccc(-n2cc(-c3ccccc3)c3c(NC4CCCCC4)ncnc32)cc1	i	i	i	nt
CC(C)(C)OC(=O)NCCCCCc1nnc(SCc2ccccc2)o1	i	i	35µM	i
Cc1ccc(CCNC(=O)c2cc3sccc3n2Cc2ccc(Cl)cc2)cc1	i	i	i	nt
Fc1ccccc1N1CCN(c2nc(-c3cccs3)nc3ccccc23)CC1	i	i	14µM	i
COc1ccc(-c2csc(N3CCN(C(=O)c4ccccc4)CC3)n2)cc1	i	i	?	i
Cc1ccc2nc3ccc(N4CCN(C)CC4)nn3c(=O)c2c1	nt	i	i	i
O=C(Nc1c(F)cc(F)cc1Br)c1cc(-c2ccc(O)cc2)on1	i	i	11.2µM	i
Cc1ccc(C)c(-c2nnc(NC(=O)COc3ccccc3)o2)c1	i	i	14.1µM	11.2µM
Oc1ccc(N=Nc2ccc3c(c2)OCCO3)c2cccnc12	i	?	?	20µM
COc1ccc(Nc2oc(COc3ccc(C)cc3)nc2C#N)cc1	i	i	22µM	nt
Cc1cccc(-n2cc(-c3ccccc3)c3c(NC4CCCC4)ncnc32)c1	i	i	20µM	nt
CC(C)(C)NC(=O)NC(=O)COc1ccc(Br)cc1Br	i	i	28.2µM	i
CCc1ccc(NC(=O)c2noc(C(C)C)c2[N+](=O)[O-])cc1	i	i	11.2µM	i
SMILES	FUS yeast rescue	Abeta rescue	TDP43 rescue	aSyn rescue
O=C(NCc1ccco1)c1cccc2c(-c3ccc(F)c(F)c3)coc12	i	i	14µM	i
CC(=O)N1CCC(C(=O)Nc2nnc(C(C)C)s2)CC1	nt	nt	nt	i
Cc1nc2ccc(NC(=O)COc3ccccc3)cc2s1	i	i	?	i
CCOc1ccccc1C(=O)NC1(C(F)(F)F)C(=O)Nc2c1c(=O)[nH]c(=O)n2-c1ccccc1 (configuration not stated)	i	i	i	nt
COc1ccc2c(c1)NC(=O)CC(c1ccccc1)=N2	i	i	14µM	i
COc1ccc(-c2nc(C)c(CCNC(=O)c3ccccc3Br)s2)cc1OC	i	i	11.2µM	nt
CSc1nc(S(=O)(=O)c2ccc(C)cc2)c(Cl)s1	i	i	13µM	i
Cc1ccc(-c2csc3ncnc(N4CCN(S(=O)(=O)c5cccs5)CC4)c23)cc1	nt	i	4.5µM	i
CCn1c2ccccc2c2cc(NC(=O)COC(=O)c3cccc(OC)c3)ccc21	i	nt	nt	nt
O=C(NCC(c1ccccc1)c1ccccc1)[C@H](Cc1ccccc1)NC1(C(=O)NC2CCCCC2)CCCCCC1	i	nt	nt	nt
CC1(C(=O)Nc2ccc(F)cc2F)CCN1C(=O)Cc1ccc(Cl)cc1Cl (configuration not stated)	i	i	16µM	i
Oc1ccccc1N1CCN(c2ncnc3scc(-c4ccccc4)c23)CC1	?	i	18µM	i
Cc1ccc(Cc2c(-c3ccc(C)cc3)nc3ccc(Cl)cn23)cc1	i	i	25µM	i
Cc1csc(NC(=O)C(Cc2ccccc2)n2cccc2)n1 (configuration not stated)	i	?	13µM	i
COc1cccc(CNC(=O)C(Cc2ccccc2)n2cccc2)c1 (configuration not stated)	i	i	i	i

Screening data: PubChem, National Center for Advancing Translational Sciences (NCATS)
